Assay outcomes: PubChem BioAssay, several laboratories
Anthrax LF prot: inhibitors of Bacillus anthracis lethal factor protease. 360,000 tested, 0.12% active. P15917. inhibition, % at 10 µM. multiplex microsphere protease cleavage assay, LF. AID 588501; further: plate controls were buffer without enzyme for full effect and enzyme alone for no effect
Target sequence (P15917 whole entry, looked up): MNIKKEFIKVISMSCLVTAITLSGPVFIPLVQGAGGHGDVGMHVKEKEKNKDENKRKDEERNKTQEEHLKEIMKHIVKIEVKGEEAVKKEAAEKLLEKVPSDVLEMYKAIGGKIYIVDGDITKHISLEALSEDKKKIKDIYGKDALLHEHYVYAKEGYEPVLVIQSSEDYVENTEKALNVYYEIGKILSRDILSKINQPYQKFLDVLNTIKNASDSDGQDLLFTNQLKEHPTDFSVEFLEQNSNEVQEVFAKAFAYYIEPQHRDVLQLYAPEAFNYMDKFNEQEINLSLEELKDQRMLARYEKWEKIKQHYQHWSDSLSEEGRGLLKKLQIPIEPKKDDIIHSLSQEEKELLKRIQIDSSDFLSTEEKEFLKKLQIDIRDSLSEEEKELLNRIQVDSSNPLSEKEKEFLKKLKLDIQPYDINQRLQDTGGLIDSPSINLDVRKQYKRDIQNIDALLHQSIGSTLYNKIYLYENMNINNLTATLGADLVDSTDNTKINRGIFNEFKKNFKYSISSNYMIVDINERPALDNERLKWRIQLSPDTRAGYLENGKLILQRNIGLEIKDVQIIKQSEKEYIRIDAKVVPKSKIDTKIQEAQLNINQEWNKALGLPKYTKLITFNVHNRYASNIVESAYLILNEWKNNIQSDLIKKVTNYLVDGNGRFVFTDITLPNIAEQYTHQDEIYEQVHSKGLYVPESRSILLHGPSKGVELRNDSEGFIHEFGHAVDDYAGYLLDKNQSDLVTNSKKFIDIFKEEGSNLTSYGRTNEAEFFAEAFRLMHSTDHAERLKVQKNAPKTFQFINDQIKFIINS
BoNT F protease: inhibitors of Botulinum neurotoxin F light chain protease. Multiplex microsphere protease cleavage assay, flow cytometry. inhibition, % at 10 µM. 360,000 tested, 0.22% active. AID 588497; in the data active means inhibition above about 35%, passing the limit was not always enough; inconclusive means no clear call, values can overlap the other calls; further: plate controls were buffer without enzyme for full effect and enzyme alone for no effect
Vc quorum ag: induces V. cholerae light production without autoinducers; V. cholerae BH1578 lux reporter, luminescence, 6 h; activation, % at 18.7 µM; 350,000 tested, 0.16% active; in the data active means activation mostly above about 9.7%, no sharp cut-off; inconclusive means no clear call, values can overlap the other calls; inactive means mostly below about 3.7%
Autofluor counter: flagged as autofluorescent in microsphere protease counterscreen; compound autofluorescence counterscreen, microsphere flow cytometry; active compounds read high; fluorescence intensity (no concentration beside the values); 360,000 tested, 3.1% active; in the data active means fluorescence intensity above about 16000; inconclusive means no clear call, values can overlap the other calls
BoNT A protease: inhibitors of Botulinum neurotoxin A light chain protease. multiplex microsphere protease substrate cleavage, flow cytometry. inhibition, % at 10 µM. 360,000 tested, 0.17% active. AID 588499; further: plate controls were buffer without enzyme for full effect and enzyme alone for no effect
Active calls of the source: *. Shown are actives, neighbours in structure and some others; about 3.5% of the full set was active somewhere. Unless noted, no stated cut-off is given here; in the data, active means inhibition above about 30%; inconclusive means no clear call, values can overlap the other calls; inactive means below that.

`COc1ccc(-c2nnn(CC(=O)N(CC(=O)NCCC(C)C)c3ccccc3)n2)cc1OC` gave Anthrax LF prot 3.0, BoNT F protease 5.2, Vc quorum ag inactive, Autofluor counter 21028* and BoNT A protease 3.0.
Cc1cc(C)c(C(=O)c2ccc(C(=O)N3CCCCC3)cc2)c(C)c1 was read as Anthrax LF prot -2.4, BoNT F protease -7.4, Vc quorum ag 0.3, Autofluor counter 6054 and BoNT A protease 0.1.
O=C(COc1ccc(Cl)cc1Cl)NC(=O)N1CCOCC1 was read as Anthrax LF prot 0.5, BoNT F protease -1.3, Vc quorum ag -3.0, Autofluor counter 16969* and BoNT A protease -1.6.
For O=C(Nc1ccn(Cc2c(F)c(F)cc(F)c2F)n1)c1ccc(COc2ccccc2Cl)cc1 the results were Anthrax LF prot -2.0, BoNT F protease -30.6, Vc quorum ag inactive, Autofluor counter 9130 and BoNT A protease -1.2.
`CCOC(=O)CCc1c(C)c2ccc(OC(C)C(=O)OCC)c(C)c2oc1=O` (configuration not stated) gave Anthrax LF prot 0.4, BoNT F protease 1.8, Vc quorum ag -1.0, Autofluor counter 20895* and BoNT A protease 1.7.
C=CCn1c(=O)c2c3c(sc2n2c(Nc4ccc(C(=O)OCC)cc4)nnc12)CCCC3 was read as Anthrax LF prot 1.0, BoNT F protease -8.4, Vc quorum ag inactive, Autofluor counter 17959* and BoNT A protease -3.3.
Screening O=C(c1sc2ccccc2c1Cl)N1CCN(c2ccccn2)CC1 returned Anthrax LF prot 1.1, BoNT F protease 11.1, Vc quorum ag inactive, Autofluor counter 5573 and BoNT A protease 1.5.
Screening CC1CN(C(=O)C(Sc2ccccc2)c2ccccc2)CC(C)O1 (configuration not stated) returned Anthrax LF prot 0.0, BoNT F protease -6.5, Vc quorum ag inactive, Autofluor counter 2512 and BoNT A protease 0.4.
Screening CN(C)c1nc(N)nc(CSc2nnnn2-c2ccc(F)cc2)n1 returned Anthrax LF prot 0.8, BoNT F protease 2.3, Vc quorum ag -0.2, Autofluor counter 23095* and BoNT A protease 0.0.
Screening CCOC(=O)C1CCCN(C(=O)c2cn(C)c3ccc(S(=O)(=O)N4CCCC4)cc3c2=O)C1 (configuration not stated) returned Anthrax LF prot -0.1, BoNT F protease 4.0, Vc quorum ag -1.0, Autofluor counter 21667* and BoNT A protease inconclusive.
Screening CCCCN1CNC(=S)N(c2cc(C)ccc2C)C1 returned Anthrax LF prot -0.3, BoNT F protease -1.6, Vc quorum ag inactive, Autofluor counter 21773* and BoNT A protease 0.1.
`CC1(C)C2([N+](=O)[O-])CN3CC1([N+](=O)[O-])CN(C2)C3c1ccccc1` (configuration not stated) gave Anthrax LF prot 0.9, BoNT F protease 5.5, Vc quorum ag inactive, Autofluor counter 22107* and BoNT A protease 3.5.
Screening Cc1ccc(C)c(N(CC(=O)NC2CCCC2)C(=O)c2oc(C(C)(C)C)cc2C)c1 returned Anthrax LF prot -7.9, BoNT F protease -12.9, Vc quorum ag -1.5, Autofluor counter 7129 and BoNT A protease -0.7.
For O=C(NC1CC1)c1cccc(Nc2ccc(-c3ccc4c(c3)OCCO4)nn2)c1 the results were Anthrax LF prot -3.1, BoNT F protease 3.4, Vc quorum ag -0.5, Autofluor counter 21941* and BoNT A protease 4.4.
`CSc1ccccc1C(=O)NCCOc1cccc(C)c1` gave Anthrax LF prot -0.6, BoNT F protease -3.7, Vc quorum ag inactive, Autofluor counter 3343 and BoNT A protease -0.9.
For CCN(C(=O)CSc1nc2cc(C(=O)OC)ccc2c(=O)n1Cc1ccco1)c1cccc(C)c1 the results were Anthrax LF prot -3.4, BoNT F protease -6.7, Vc quorum ag inactive, Autofluor counter 16983* and BoNT A protease -3.0.
C=CCN1C(=O)c2ccc(C(=O)Nc3ccccn3)cc2C1=O was read as Anthrax LF prot 0.5, BoNT F protease -7.9, Vc quorum ag inactive, Autofluor counter 5019 and BoNT A protease -0.6.
O=C(/C=C/[C@H]1O[C@@H](n2cnc3c(NC(=O)c4ccccc4)ncnc32)[C@H](O)[C@@H]1O)NCc1cccs1 was read as Anthrax LF prot 3.7, BoNT F protease -7.3, Autofluor counter 5127 and BoNT A protease -0.7.
`Cn1cccc1Cc1nnc(SCC(=O)N2CCN(c3ccccc3)CC2)n1-c1ccc(F)cc1` gave Anthrax LF prot -2.0, BoNT F protease -2.9, Vc quorum ag inactive, Autofluor counter 24052* and BoNT A protease inconclusive.
`Cc1nnc(Sc2c(N)n(C)c(=O)n(C)c2=O)s1` gave Anthrax LF prot -6.9, BoNT F protease -2.7, Vc quorum ag inactive, Autofluor counter 20250* and BoNT A protease 0.5.
`CCc1ccc2[nH]c(=O)c(C(c3nnnn3Cc3ccccc3)N3CCOCC3)cc2c1` (configuration not stated) gave Anthrax LF prot -2.7, BoNT F protease 0.5, Vc quorum ag inactive, Autofluor counter 21543* and BoNT A protease inconclusive.
Screening CC(=O)Nc1nonc1NC(=O)c1ccc(F)cc1 returned Anthrax LF prot -3.8, BoNT F protease 7.7, Autofluor counter 8916 and BoNT A protease -0.2.
Screening CN1CCc2c(n(CC(O)CN3CCN(CCO)CC3)c3ccccc23)C1=O (configuration not stated) returned Anthrax LF prot 0.1, BoNT F protease -2.7, Vc quorum ag inactive, Autofluor counter 4410 and BoNT A protease 0.5.
`O=C(O)CC/C(=N\Nc1ccc([N+](=O)[O-])cc1S(=O)(=O)N1CCOCC1)c1cccs1` gave Anthrax LF prot -5.0, BoNT F protease -8.0, Vc quorum ag -0.6, Autofluor counter 5186 and BoNT A protease -0.4.
O=C(NC1CCCC1)C1(c2ccccc2)CCN(S(=O)(=O)c2ccccc2)CC1 was read as Anthrax LF prot -1.2, BoNT F protease -3.5, Vc quorum ag inactive, Autofluor counter 24081* and BoNT A protease inconclusive.
CCOc1ccc(CC(=O)Nc2sc(Cc3ccccc3)c(C)c2C(N)=O)cc1OCC was read as Anthrax LF prot 3.4, BoNT F protease 3.3, Vc quorum ag -2.1, Autofluor counter 23316* and BoNT A protease 2.4.
COCCn1c(=S)[nH]c2cc(C(=O)NC3CCCCCC3)ccc2c1=O was read as Anthrax LF prot 1.7, BoNT F protease 1.3, Vc quorum ag inactive, Autofluor counter 3556 and BoNT A protease -0.4.
Screening O=C(O)C1C2C=CC(C2)C1C(=O)N1CCOCC1 (configuration not stated) returned Anthrax LF prot 2.0, BoNT F protease 1.2, Vc quorum ag -0.4, Autofluor counter 12793 and BoNT A protease 0.2.
CCC(Sc1nc2cc3c(cc2c(=O)n1Cc1ccco1)OCO3)C(=O)Nc1ccccc1OC (configuration not stated) was read as Anthrax LF prot -0.9, BoNT F protease -1.2, Vc quorum ag -1.8, Autofluor counter 23027* and BoNT A protease inconclusive.
For Cn1c2ccccc2c(=O)c2ccc(C#CC3(O)CCCCC3)cc21 the results were Anthrax LF prot 6.5, BoNT F protease 10.1, Vc quorum ag inactive, Autofluor counter 3729 and BoNT A protease 5.7.
Fc1ccc(CSc2nncn2NCc2ccccc2)cc1 was read as Anthrax LF prot 2.5, BoNT F protease -1.7, Vc quorum ag -0.2, Autofluor counter 21851* and BoNT A protease -0.2.
Cc1nnc(NC(=O)c2ccc(Br)o2)s1 was read as Anthrax LF prot -7.6, BoNT F protease inconclusive, Vc quorum ag -0.6, Autofluor counter 4135 and BoNT A protease 1.4.
COc1ccccc1C1=NOC(COc2ccc3c(C)cc(=O)oc3c2)C1 (configuration not stated) was read as Anthrax LF prot inconclusive, BoNT F protease 43.7*, Vc quorum ag inactive, Autofluor counter 3715 and BoNT A protease -0.5.
